# Measurements reported in PubChem BioAssay AID771 (SRMLSC, 2007).
# Hit rate of the full screen: of about 3,300 compounds, about 55 (2%) were called active.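 How the source made its calls: active means growth inhibition above 90%, meaning viable cell count by imaging cut by more than 90% versus vehicle controls; inactive means growth inhibition below 90%.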 For the sample, actives were picked, then their nearest neighbours and some compounds at random.
# Experiment: HT29 colon tumor cell growth inhibition, primary screen, imaging, high content imaging, 48 h, CellTiter-Glo (AID 771);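 on condensed nuclei: condensed means Hoechst nuclear area under control median minus 1.5 SD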
# Conditions: HCS imaging cell count, at 10 µM, stronger effect = higher value; for condensed nuclei: measured here: percent cells with condensed nuclei
# [1] = measured here: ATP CellTiter-Glo viability inhibition
Structure (SMILES),growth inhibition,condensed nuclei [%],growth inhibition [1] [%]
CC1(C)CC(=O)C(C=NCCN2CCN(C(=O)Cc3ccc(F)cc3)CC2)=C(O)C1,44.1% (inactive),1.29,0.25
CCOC(=O)[C@@]1(C#N)[C@@H]2C=CC(C(N)=O)=CN2[C@@H](C(N)=O)[C@@H]1c1cccc(Cl)c1,1.36% (inactive),1.63,-5.1
Nc1c(C(=O)NCc2ccco2)c2nc3ccccc3nc2n1Cc1ccc(F)cc1,34.1% (inactive),1.57,32.2
O=C(Nc1ccncc1)c1c(O)c2ccccc2n(Cc2ccccc2)c1=O,-29.4% (inactive),1.56,-27.2
CC(C)[C@@]1(NC(=O)[C@@H]2C[C@@H]3c4cccc5[nH]cc(c45)C[C@H]3N(C)C2)O[C@@]2(O)[C@@H]3CCCN3C(=O)[C@H](Cc3ccccc3)N2C1=O,88.7% (inactive),10.3,
CCOc1ccc(-n2c(O)c(C=NCCN3CCNCC3)c(=O)[nH]c2=O)cc1,46.2% (inactive),2.45,-8.84
CN1C[C@H](CNC(=O)OCc2ccccc2)C[C@@H]2c3cccc4c3c(cn4C)C[C@H]21,93.2% (active),18.1,
Nc1c(C(=O)NCc2ccco2)c2nc3ccccc3nc2n1CCN1CCCCC1,96.7% (active),15.6,86.4
c1ccc2c(c1)[nH]c1cnccc12,-8.76% (inactive),2.05,
COc1ccccc1-n1c(O)c(C=NCCCn2ccnc2)c(=O)[nH]c1=O,-20.9% (inactive),3.63,8.58
Cc1ccc(C)c(C2(O)CC(C)N(C)CC2C)c1 (stereo not given),-0.27% (inactive),2.34,1.07
COCCOC(=O)c1c(N)n(Cc2ccco2)c2nc3ccccc3nc12,-45.9% (inactive),3.74,-19.7
CC[C@@H](CO)NC(=O)[C@@H]1C=C2c3cccc4c3c(cn4C)C[C@H]2N(C)C1,12.4% (inactive),0.97,
Cc1c2ccncc2c(C)c2c1[nH]c1ccccc12,97% (active),22.4,
CC1(c2ccccc2)NCCN2C(=O)CSC21 (stereo not given),-10.3% (inactive),1.47,-1.15
